{"source": "PubChem BioAssay (EPA / NIEHS)", "note": "Results filed as inconclusive are left out. Active and inactive are the calls of the source. How the source made its calls: active means hit-call score of the fitted dose curve at least 0.9, where 1 is the maximum; inconclusive means response in the unintended direction; inactive means score below 0.9.", "data": [{"read-out": "Cytochrome P450 3A4 (Homo sapiens) (UniProt P08684)", "experiment": "CLD_CYP3A4_24hr: CellzDirect (CLD) Gene Expression Assay for xenobiotic metabolism (CYP3A4) at 24 hours (AID 2283689)", "experimental": "CLD_24hr is a cell-based, multiplexed-readout assay that uses hepatocyte, a human liver primary cell, with measurements taken at 24 hours after chemical dosing in a 96-well plate.CLD_CYP3A4_24hr is one of 16 assay component(s) measured or calculated from the CLD_24hr assay. It is designed to make measurements of mRNA induction, a form of inducible reporter, as detected with chemiluminescence signals by Quantitative Nuclease Protection Assay (qNPA) technology.Data from the assay component CLD_CYP3A4_24hr was analyzed at the endpoint, CLD_CYP3A4_24hr, in the positive analysis fitting direction relative to DMSO as the negative control and baseline of activity. Using a type of inducible reporter, gain-of-signal activity can be used to understand changes in the reporter gene as they relate to the gene CYP3A4. Furthermore, this assay endpoint can be referred to as a primary readout. To generalize the intended target to other relatable targets, this assay endpoint is annotated to the cyp intended target family, where subfamily is xenobiotic metabolism.\nHuman hepatocyte cultures were treated daily for two consecutive days with fresh dosing solutions containing appropriate concentrations of the 320 ToxCast chemicals (chemical identities were blinded to CellzDirect and other ToxCast collaborators), vehicle control (0.2% DMSO), and positive control inducers as summarized in Table 1. Due to the large number of treatment groups and chemicals examined, the ToxCast chemicals were divided into two groups (spanning two independent cultures of hepatocytes from separate donor preparations (Hu778: ToxCast plates 1 and 2; Hu776: ToxCast plates 3 and 4). Each preparation of human hepatocyte cultures was treated with respective vehicle control, medium only control, set of six positive controls/reference chemicals for the five hepatic receptor pathways, and a subset of eight of the ToxCast chemicals (indoxacarb, pyrithiobac-sodium, norflurazon, cyhalofop-butyl, methomyl, thiram, acetochlor, and propiconazole). These replicate data, coupled with internal replicates designed within the blinded ToxCast chemical library, provided additional data to evaluate interindividual differences between hepatocyte preparations and their potential impact on chemical profiles.Cell morphology and integrity were evaluated using phase-contrast microscopy as an indicator of hepatocyte cell health (Tyson & Green, 1987). Cultures for each treatment group (i.e., media, vehicle [0.2% DMSO], positive control inducers [multiple concentrations], and the ToxCast chemicals [multiple concentrations]) were observed and cell morphology was assessed relative to vehicle control cultures at each harvest time point (0, 6, 24, or 48 h). […] Images were evaluated at the conclusion of the study to assess changes in cell integrity and account for the effects of chemical exposure on uncharacteristic changes in concentration-dependent gene expression profiles. The results from these determinations of apparent cytotoxicity were annotated (yes/no) alongside the corresponding qNPA data for reference.At the conclusion of each treatment period, hepatocyte cultures (96-well) were washed with 1 volume of HBSS, lysed by addition of 25 ul ArrayPlate lysis buffer (HTG, Tucson, AZ), and 70 ul/well of Denaturation Oil, denatured by incubation at 95C for 10 min, and frozen at approximately -70C until analysis by nuclease protection assay (qNPA) (Roberts et al., 2007). For qNPA analysis, cell lysates were thawed at 50C for approximately 30 min, qNPA probes were added, and samples were incubated at 95C for 10 min to begin the detection process by denaturing the target RNA, dissociating the duplexes and secondary structure hybridization. At the conclusion of the hybridization period, S1 nuclease reagent was added to each sample to digest all nonprotected nucleotides at 50C for 60-90 min. […]", "values": [{"compound": "COP(=O)(NC(C)=O)SC", "note": "(stereo not given)", "outcome": "inactive"}, {"compound": "N#CSCSC#N", "outcome": "inactive"}, {"compound": "CSc1nnc(C(C)(C)C)c(=O)n1N", "AC50": "4.88 µM (active)"}, {"compound": "C[Si](Cn1cncn1)(c1ccc(F)cc1)c1ccc(F)cc1", "AC50": "1.89 µM (active)"}, {"compound": "CCCOCC(=Nc1ccc(Cl)cc1C(F)(F)F)n1ccnc1", "AC50": "1.9 µM (active)"}, {"compound": "Cc1ccn2nc(S(=O)(=O)Nc3c(F)cccc3F)nc2n1", "outcome": "inactive"}, {"compound": "CN(C)C(=O)Nc1cccc(C(F)(F)F)c1", "AC50": "20 µM (active)"}, {"compound": "C[N+]1(C)CCCCC1", "AC50": "1.89 µM (active)"}, {"compound": "CN(C)[C@@H]1C(=O)C(C(N)=O)=C(O)[C@@]2(O)C(=O)C3=C(O)c4c(O)cccc4[C@@](C)(O)[C@H]3[C@H](O)[C@@H]12", "outcome": "inactive"}, {"compound": "CCOC(=O)COc1cc(-c2nn(C)c(OC(F)F)c2Cl)c(F)cc1Cl", "AC50": "20 µM (active)"}, {"compound": "Cc1nn(-c2cc(NS(C)(=O)=O)c(Cl)cc2Cl)c(=O)n1C(F)F", "AC50": "0.376 µM (active)"}, {"compound": "CCNc1nc(Cl)nc(NC(C)(C)C#N)n1", "AC50": "4.74 µM (active)"}, {"compound": "COP(=O)(OC)SCn1c(=O)oc2cc(Cl)cnc21", "outcome": "inactive"}, {"compound": "CCCCSP(=O)(SCCCC)SCCCC", "AC50": "1.9 µM (active)"}, {"compound": "CCc1cccc(C)c1N(C(=O)CCl)C(C)COC", "note": "(stereo not given)", "AC50": "8.71 µM (active)"}, {"compound": "CC(C1CC1)C(O)(Cn1cncn1)c1ccc(Cl)cc1", "note": "(stereo not given)", "AC50": "3.78 µM (active)"}, {"compound": "CC(C)=CC1C(C(=O)OCN2C(=O)C3=C(CCCC3)C2=O)C1(C)C", "note": "(stereo not given)", "AC50": "4.28 µM (active)"}, {"compound": "CCOP(=O)(OCC)Oc1cc(C)nc(C(C)C)n1", "outcome": "inactive"}, {"compound": "CCOP(=S)(OCC)SCCSCC", "AC50": "20 µM (active)"}, {"compound": "COc1ccc(C(=CC(=O)N2CCOCC2)c2ccc(Cl)cc2)cc1OC", "AC50": "2.09 µM (active)"}, {"compound": "CC1(C(=O)Nc2ccc(O)c(Cl)c2Cl)CCCCC1", "outcome": "inactive"}, {"compound": "CC(=NC#N)N(C)Cc1ccc(Cl)nc1", "outcome": "inactive"}, {"compound": "CCc1cnc(C2=NC(C)(C(C)C)C(=O)N2)c(C(=O)O)c1", "note": "(stereo not given)", "outcome": "inactive"}, {"compound": "CNC(=O)ON=C(SC)C(=O)N(C)C", "outcome": "inactive"}, {"compound": "CCOP(=O)(SC(C)CC)N1CCSC1=O", "note": "(stereo not given)", "AC50": "13.4 µM (active)"}, {"compound": "CSc1nc(NC(C)C)nc(NC(C)C)n1", "AC50": "3.97 µM (active)"}, {"compound": "CCCSP(=O)(OCC)SCCC", "outcome": "inactive"}, {"compound": "CC[C@H](C)[C@H]1O[C@]2(C=C[C@@H]1C)C[C@@H]1C[C@@H](C/C=C(\\C)[C@@H](O[C@H]3C[C@H](OC)[C@@H](O[C@H]4C[C@H](OC)[C@@H](NC)[C@H](C)O4)[C@H](C)O3)[C@@H](C)/C=C/C=C3\\CO[C@@H]4[C@H](O)C(C)=C[C@@H](C(=O)O1)[C@]34O)O2", "outcome": "inactive"}, {"compound": "CON=C(C(=O)OC)c1ccccc1CON=C(C)c1cccc(C(F)(F)F)c1", "AC50": "15.6 µM (active)"}, {"compound": "CC1=NNC(=O)N(/N=C/c2cccnc2)C1", "outcome": "inactive"}, {"compound": "CC(C)N(C(=O)SCC(Cl)=C(Cl)Cl)C(C)C", "AC50": "20 µM (active)"}, {"compound": "O=C(O)c1cc(Oc2ccc(C(F)(F)F)cc2Cl)ccc1[N+](=O)[O-]", "outcome": "inactive"}, {"compound": "CCOP(=S)(OCC)OC(Cl)C(Cl)(Cl)Cl", "note": "(stereo not given)", "AC50": "6.19 µM (active)"}, {"compound": "C#CC(C)(C)NC(=O)c1cc(Cl)cc(Cl)c1", "outcome": "inactive"}, {"compound": "CCCSP(=O)(OCC)Oc1ccc(Br)cc1Cl", "note": "(stereo not given)", "AC50": "20 µM (active)"}, {"compound": "CCOP(=S)(Oc1cnc(C(C)(C)C)nc1)OC(C)C", "note": "(stereo not given)", "AC50": "0.464 µM (active)"}, {"compound": "Nc1c(Cl)cc([N+](=O)[O-])cc1Cl", "outcome": "inactive"}, {"compound": "CCCCN(CC)c1c([N+](=O)[O-])cc(C(F)(F)F)cc1[N+](=O)[O-]", "AC50": "6.35 µM (active)"}, {"compound": "CCOC(=O)CC(SP(=O)(OC)OC)C(=O)OCC", "note": "(stereo not given)", "AC50": "20 µM (active)"}, {"compound": "CC(COc1ccc(Oc2ccccc2)cc1)Oc1ccccn1", "note": "(stereo not given)", "AC50": "4.68 µM (active)"}]}]}
